# Screening results deposited in PubChem BioAssay by several laboratories.
# S1P2 antag: human S1P2 receptor antagonists, primary screen, cell-based. cell-based S1P2 antagonist assay, inhibition at 5 uM. inhibition, % at 5 µM. 0.21% of 97,000 active. AID 736, 2007; in the data active = inhibition above about 45%;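 also: CRE beta-lactamase reporter cells expressing human S1P2 stimulated with S1P; 0% = agonist at EC80 alone and 100% = agonist plus reference antagonist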
# GALR2 antag: GALR2 antagonists in receptor-expressing cells, primary screen; Galanin receptor type 2 (Homo sapiens), O43603; antagonist mode; inhibition, % at 4 µM; 0.39% of 140,000 active; AID 828, 2007; in the data active = inhibition above about 27%;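 also: cells stimulated with galanin 1-16 at roughly its EC80; 0% = agonist challenge control and 100% = basal control without agonist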
# Target sequence (O43603 whole entry, looked up): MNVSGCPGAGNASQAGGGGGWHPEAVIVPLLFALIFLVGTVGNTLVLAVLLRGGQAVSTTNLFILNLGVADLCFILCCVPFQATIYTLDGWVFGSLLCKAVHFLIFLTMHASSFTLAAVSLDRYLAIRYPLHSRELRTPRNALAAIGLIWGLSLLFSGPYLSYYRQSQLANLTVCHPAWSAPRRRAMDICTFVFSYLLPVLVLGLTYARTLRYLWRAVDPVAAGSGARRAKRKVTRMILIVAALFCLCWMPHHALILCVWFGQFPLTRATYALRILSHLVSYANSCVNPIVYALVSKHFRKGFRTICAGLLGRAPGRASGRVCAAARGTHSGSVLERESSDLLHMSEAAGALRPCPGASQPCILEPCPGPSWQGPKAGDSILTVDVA
# hDAT+cocaine: changed hDAT dopamine uptake under cocaine IC80, either direction, primary screen, cocaine antagonist project, cell-based, LLC-PK1 hDAT, [14C]-dopamine uptake, MLSMR | Sodium-dependent dopamine transporter (Homo sapiens), Q01959 | LLC-PK1 hDAT cells, [14C]-dopamine uptake with cocaine IC80; actives deviate in either direction | B-score at 10 µM | 1.3% of 110,000 active | AID 449768, 2010;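 active = Z score or B-score, a plate-position-corrected score, falls beyond the plate's 99.7% confidence bounds, in either direction; inactive = both scores lie inside the 99.7% bounds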;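 also: scored against the spread of the other compound wells on the same plate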
# GALR2 agonist: GALR2 receptor agonists, primary screen, cell-based | activation, % (test concentration not listed) | Galanin receptor type 2 (Homo sapiens), O43603 | AID 803, 2007 | GALR2-expressing cells, agonist activation read-out | 0.48% of 140,000 active; in the data active = activation above about 5%, passing the limit was not always enough;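 also: 0% = vehicle buffer wells and 100% = reference agonist at full effect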
# S1P2 ag: S1P2 receptor agonists, primary screen, cell-based; 0.46% of 97,000 active; activation, % at 4.5 µM; S1P2-expressing cell line, agonist reporter read-out; AID 729, 2007; Sphingosine 1-phosphate receptor 2 (Homo sapiens), O95136; in the data active = activation above about 16%;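 also: 0% = vehicle low control and 100% = maximal reference agonist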
# * marks the source's active call; other numbers are inactive results; x = no result shown. The list is not random: actives were taken first. Their share in the collection is about 2.1%.
SMILES,S1P2 antag,GALR2 antag,hDAT+cocaine,GALR2 agonist,S1P2 ag
Cc1cc(-n2c(C)cc(C(=O)CSc3ncnc4ccccc34)c2C)no1,60*,21,2.1,-2,-5
COC(=O)C1=C(C(=O)OC)[C@@H]2N(C)c3ccccc3[C@@]23C[C@@H](CO)N(C(=O)NCCBr)C3=N1,x,x,0.026,x,x
CCOC(=O)c1c(C)[nH]c(C(=O)OC/C(O)=C(\C#N)c2nc3ccccc3[nH]2)c1C,10,-15,-0.28,-1,16*
CCCCN1C(=O)C(=O)NC[C@@H]1CCCCN,x,x,0.085,x,x
COC(=O)/C=C1\OC(c2ccccc2)=CC1=O,x,-3,x,-1,x
CCC(=O)N1CCN(c2ccc(NC(=O)c3cc4ccccc4o3)cc2Cl)CC1,51*,6,0.44,-1,-1
CCCCc1c(C(=O)O)cc(OC)cc1C(=O)O,x,0,0.12,-1,x
Cc1ccc2nc3c(cc(C(=O)NCC4CCCO4)n3C)c(=O)n2c1 (configuration not stated),7,-8,-0.19,0,-1
Nn1c(Nc2ccccc2)nc2sc3c(c2c1=O)CCC3,27,7,3.7*,-1,-5
NS(=O)(=O)c1ccc(CCNc2ncnc3sccc23)cc1,26,3,-0.36,-2,-7
COc1ccccc1CNC(=O)c1cn(C)c(=O)c2cc(OC)c(OC)cc12,-18,-2,-1.3,-1,12
CCOC(=O)N1CCN(c2ccc(C(=O)CC)cc2F)CC1,-2,-1,-0.0023,0,0
Cn1c(C(=O)OC(C(=O)NC2CCCCC2)c2ccncc2)cc2sccc21 (configuration not stated),1,-2,0.012,-3,1
COc1ccc(N=c2oc3cc(O)ccc3cc2C(=O)NCC2CCCO2)c(OC)c1 (configuration not stated),-81,-53,0.28,68*,37*
O=C1C2C(C(=O)N1/N=C/c1cccc([N+](=O)[O-])c1)C1C=CC2C12CC2 (configuration not stated),x,0,x,-1,x
CCOc1cccc2sc(Nc3nc4ccc(NC(C)=O)cc4s3)nc12,x,6,x,8.1*,x
O=S(=O)(c1ccccc1)N1C2CCC1CC(O)(c1cccnc1)C2 (configuration not stated),7,-3,-0.96,0,-3
CC(C)(C)CN1C(N)=NC[C@@H]1Cc1ccccc1,x,x,-2.7*,x,x
COc1ccccc1N(CC(O)CN1C(=O)NC(C)(C)C1=O)S(=O)(=O)c1ccc(C)cc1 (configuration not stated),-1,-2,-0.041,-4,-2
O=C(CCn1nc(-c2ccccc2)c2ccccc2c1=O)NCC1CCCO1 (configuration not stated),-2,0,x,-2,-4
CSc1ccccc1N=CC1=C(O)CC(C)(C)CC1=O,22,36*,0.94,-1,-4
Cc1ccccc1CSc1ccc(-c2ccc3c(c2)OCO3)nn1,x,-6,x,-1,x
Cc1cc(NC(=O)CSc2nnc(-c3ccoc3C)o2)no1,-14,5,2.6*,-4,-3
CC(NS(=O)(=O)c1ccccc1)C(c1cccs1)N1CCN(c2ccccc2)CC1 (configuration not stated),15,-3,4.8*,-3,-8
C/C(CC(=O)Nc1ccc(Cl)cc1Cl)=N\NC(=O)c1ccco1,x,-4,x,-1,x
SMILES,S1P2 antag,GALR2 antag,hDAT+cocaine,GALR2 agonist,S1P2 ag
CCOc1ccc(C2=Nn3c(nnc3-c3ccco3)SC2)cc1,-23,3,0.51,-2,-3
O=C(Nc1ccc2c(c1)OCO2)c1cnn2cccnc12,14,19,-0.68,374*,-1
O=C(NC1CC2CCCC(C1)N2Cc1ccco1)NC12CC3CC(CC(C3)C1)C2 (configuration not stated),19,7,-7.4*,-2,-4
CN(C)c1ccc(/C=C2\SC(=O)N(CC(O)Cn3c4ccccc4c4ccccc43)C2=O)cc1 (configuration not stated),x,-5,x,-1,x
Fc1ccc(-n2nnc(-c3ncc[nH]3)n2)cc1,x,x,-1.2,x,x
COc1cccc(NC(=O)c2cn(C)c(=O)c3cc(OC)c(OC)cc23)c1,-29,-1,0.14,-2,28*
CCOC(=O)CCc1c(C)c2ccc(OCC(=O)N(CC)CC)c(C)c2oc1=O,1,-2,2.7*,-2,-3
O=C(O)CCCN=CC1=C(O)C(C(=O)c2ccccc2)CCC1=O (configuration not stated),3,5,1.8*,-2,-1
COc1ccc(N=C2S/C(=C\c3ccc(N4CCOCC4)o3)C(=O)N2CCc2c[nH]c3ccccc23)cc1,48*,15,-0.42,2,-4
COc1ccccc1-n1cnc2cc(NCc3cccs3)ccc21,-9,9,-2.5*,-1,-6
CNc1c([N+](=O)[O-])ncn1C,-5,2,-0.042,-4,-2
CC(=O)Nc1ccccc1C(=O)N1CC(C)OC(C)C1 (configuration not stated),-10,0,0.054,-1,-4
O=C(CCC1CCCC1)c1c(O)c2ccccc2oc1=O,-14,3,-3.2*,-3,-5
C=C1C(=O)[C@@]23[C@H](O)C[C@@H]4C(C)(C)CC[C@H](O)[C@]4(C)[C@@H]2C[C@H](O)[C@@H]1[C@H]3O,x,-6,-4.8*,-2,x
COCc1nnc(NC(=O)CSc2ccccc2)s1,-23,-2,-2.6*,-1,1
COCCn1c(N)c(NCc2ccccc2)c(=O)n(CC(=O)Nc2cc(C)ccc2C)c1=O,-5,8,2*,0,-2
CCOC(=O)N1CCN(C(=O)c2ccc(NC(C)=O)cc2)CC1,11,9,0.17,-1,-11
COC(=O)c1cccc(NC(=O)CN2CCN(c3ccc(OC)cc3)CC2)c1,21,-10,-0.27,-2,-2
Cc1ccc2nc(N/N=C/c3ccccc3C#N)nc(-c3ccccc3)c2c1,13,6,3.1*,1,-3
O=C(Nc1ccc2c(c1)OCO2)C(c1ccccc1)N1CCN(C(=O)c2ccco2)CC1 (configuration not stated),x,4,-1.8,-2,x
Cc1sc2ncnc(NCCCn3ccnc3)c2c1C,-6,3,-0.27,-2,-6
Cc1cc(C(=O)N2CCC(C(F)(F)F)n3nccc32)on1 (configuration not stated),0,-7,-2.9*,-1,-1
CCOC(=O)C1=C(O)/C(=C/c2cc(OC)c(OC)c(OC)c2)SC1=Nc1ccc(OC)cc1,-20,-11,x,-2,37*
O=c1c2cnn(-c3ccccc3Cl)c2ncn1Cc1cccnc1,6,-10,-1.1,-2,-5
COc1ccc(-c2nc(CS(=O)CC(=O)NCc3ccc(Cl)cc3)c(C)o2)cc1 (configuration not stated),-7,-7,0.28,-2,-2
Cc1ccc(S(=O)(=O)N2CC3(C)CN(S(=O)(=O)c4ccc(C)cc4)CC(C)(C2)C3O)cc1 (configuration not stated),x,10,-0.37,5.0*,x
CCCC(=O)NCCc1cc(OC)c(OC)cc1Br,x,1,x,0,x
